{"source": "PubChem BioAssay AID686979", "about": "(National Center for Advancing Translational Sciences (NCATS), 2013)", "note": "Out of some 420,000 compounds screened, about 50,000 (12%) were called active. A call without a number means that no potency is given here. Inconclusive results (about 26%) are left out. Calls follow the shape of the dose curve; as a rule, active = well fitted inhibition curve with a large enough effect; inconclusive = small, poorly fitted or top-dose-only effect; inactive = flat fitted curve, though single readings scatter. This excerpt belongs to a sample that is enriched for actives. Potency is read from the fitted curve at half-maximal effect."}
{"experiment": "qHTS for Inhibitors of human tyrosyl-DNA phosphodiesterase 1 (TDP1): qHTS in cells in presence of CPT; also: nearly all actives have a fitted effect of over 55% in size", "details": "chicken DT40 Tdp1-/-;hTDP1 cells + 20 nM CPT, ATP luminescence, 48 h; series mostly up to 46.2 µM", "how_it_was_run": "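Cell growth measured by CellTiter-Glo luminescence after a minimum 48 h, 37 C compound exposure with 20 nM CPT in Tdp1-knockout DT40 cells stably expressing hTDP1, seeded 400/well; qHTS titration format.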"}
{"smiles": "COc1ccc(-c2csc(N3CCN(Cc4ccc5c(c4)OCO5)CC3)n2)cc1", "Potency": "inactive"}
{"smiles": "CCCCOc1ccc(CON(C(C)=O)C(C)=O)cc1Cl", "Potency": "inactive"}
{"smiles": "O=C(c1cn(CC2CCCN(Cc3cc4ccccc4s3)C2)nn1)N1CCCC1", "note": "(stereo unspecified)", "Potency": "inactive"}
{"smiles": "Cc1ccc(NC(=O)CCC(=O)c2ccc(Br)cc2)cc1", "Potency": "inactive"}
{"smiles": "Cn1c(=O)c2c(nc(NCCc3ccccc3)n2Cc2ccccc2)n(C)c1=O", "Potency": "5.8 µM (active)"}
{"smiles": "COc1ccc(N2CCN(C(=O)c3ccc(N4CCCCS4(=O)=O)cc3)CC2)cc1", "Potency": "inactive"}
{"smiles": "O=C(CCN1C(=O)[C@@H]2Cc3ccccc3CN2C1=O)NCCc1ccccc1", "Potency": "inactive"}
{"smiles": "COc1cccc(CCNC(=O)COc2cccc3c2OC(C)(C)C3)c1", "Potency": "inactive"}
{"smiles": "Cc1cc(NC(=O)c2ccccc2C)no1", "Potency": "inactive"}
{"smiles": "CC(=O)c1ccc(NS(=O)(=O)c2ccc(-c3cc(C)no3)s2)cc1", "Potency": "inactive"}
{"smiles": "COc1cc(/C=N\\NC(=O)C2C(=O)NCC2c2ccccc2)cc(OC)c1O", "note": "(stereo unspecified)", "Potency": "inactive"}
{"smiles": "COc1ccccc1N(CC(=O)Nc1ccc(C(F)(F)F)cc1)S(C)(=O)=O", "Potency": "inactive"}
{"smiles": "CC(C)CN(C(=O)CN1CCN(S(=O)(=O)c2ccccc2)CC1)c1c(N)n(CC(C)C)c(=O)[nH]c1=O", "Potency": "inactive"}
{"smiles": "COc1ccccc1CN1CC2(CCN(S(=O)(=O)c3ccccc3)CC2)C1", "Potency": "inactive"}
{"smiles": "O=C1C(Cl)=C(N2CCOCC2)C(=O)N1c1ccccc1", "Potency": "inactive"}
{"smiles": "Cc1cc(F)ccc1S(=O)(=O)Nc1ccc(C(=O)N(C)Cc2ccco2)cc1", "Potency": "inactive"}
{"smiles": "CC(=O)c1ccccc1NC(=O)COC(=O)C1COc2ccccc2O1", "note": "(stereo unspecified)", "Potency": "inactive"}
{"smiles": "COc1ccc(-n2c(=O)[nH]c3cc(C(=O)NCCc4ccc(OC)c(OC)c4)ccc3c2=O)c(OC)c1", "Potency": "inactive"}
{"smiles": "CCCCN(C(=O)c1ccc(C)o1)c1c(N)n(CCCC)c(=O)[nH]c1=O", "Potency": "inactive"}
{"smiles": "O=C(Cn1cc(C(F)(F)F)ccc1=O)N/N=C/c1ccc(Cl)cc1Cl", "Potency": "inactive"}
{"smiles": "C=Cn1cc[n+](CC(=O)c2ccc(OC)c(OC)c2)c1", "Potency": "inactive"}
{"smiles": "Cc1cn(C)c(CC(=O)NCc2ccc(Cl)cc2)c1C(=O)O", "Potency": "inactive"}
{"smiles": "C/C(=N\\NC(=S)NCc1ccccc1)C1CCCCC1", "Potency": "6.51 µM (active)"}
{"smiles": "COc1cc(NC(=O)CCNC(=O)Cn2ccc3ccccc3c2=O)cc(OC)c1OC", "Potency": "inactive"}
{"smiles": "COc1cc(OC)cc(C(=O)N[C@H](C(=O)Nc2nc3ccccc3[nH]2)C(C)C)c1", "Potency": "1.64 µM (active)"}
{"smiles": "Cc1cc(C(=O)OC(C)C(=O)NC2CCCCC2C)c(C)o1", "note": "(stereo unspecified)", "Potency": "inactive"}
{"smiles": "O=S(=O)(N1CCOCC1)N1CCN(c2ccccc2F)CC1", "Potency": "inactive"}
{"smiles": "COc1cc2cc(C(=O)N/N=C/c3cccc(OC)c3OC)[nH]c2cc1OC", "Potency": "inactive"}
{"smiles": "Cc1ccc2nc(NC(=O)CSc3nc(=O)n(CCCN(C)C)c4c3CCC4)sc2c1", "Potency": "9.2 µM (active)"}
{"smiles": "Cc1nn(-c2ccccc2)nc1C(=O)OCC(=O)N1CCCCC1C", "note": "(stereo unspecified)", "Potency": "inactive"}
{"smiles": "C/C(=N\\NC(=S)NC(C)C)c1ccc(C(C)(C)C)cc1", "Potency": "23.1 µM (active)"}
{"smiles": "O=C(C1CC1)N1CCc2cc(Br)cc(S(=O)(=O)N3CCN(c4ccccc4F)CC3)c21", "Potency": "inactive"}
{"smiles": "CN(C)CCCN(C(=O)COc1ccccc1)c1nc2c(Cl)cccc2s1", "Potency": "inactive"}
{"smiles": "Cc1cc(NS(=O)(=O)c2ccc(NC(=O)c3cccc(OC(F)F)c3)cc2)nc(C)n1", "Potency": "inactive"}
{"smiles": "CC(C)CCNC(=O)Cn1c(=O)oc2cc(S(=O)(=O)N3CC(C)CC(C)C3)ccc21", "note": "(stereo unspecified)", "Potency": "23.1 µM (active)"}
{"smiles": "O=C(NCCCn1ccnc1)C(=O)c1cn(CC(=O)N2CCCCCC2)c2ccccc12", "Potency": "inactive"}
{"smiles": "COc1ccc(-n2ncc3c2CC(C)(C)CC3NC(=O)CCc2c(C)noc2C)cc1", "note": "(stereo unspecified)", "Potency": "inactive"}
{"smiles": "CCOc1cc(/C=C(\\C#N)C(=O)Nc2ccccc2C)ccc1OCc1cc(=O)n2nc(CC)sc2n1", "Potency": "inactive"}
{"smiles": "CCn1c(SCC(=O)NNC(=O)c2ccc(OC)cc2)nnc1C(C)C", "Potency": "inactive"}
{"smiles": "CC(C)c1nc(CNC(=O)CC2C(=O)NCCN2Cc2cccc(F)c2F)cs1", "note": "(stereo unspecified)", "Potency": "inactive"}
{"smiles": "C=CS(=O)c1sc(Cl)c(N2CCOCC2)c1[N+](=O)[O-]", "note": "(stereo unspecified)", "Potency": "0.731 µM (active)"}
{"smiles": "O=C(CCN1C(=O)[C@@H]2Cc3ccccc3CN2C1=O)NCc1ccccc1", "Potency": "inactive"}
{"smiles": "COCCN1C=C2C(=O)C(C)(OC(=O)C3CCCC3)C(=O)C=C2C=C1c1ccsc1", "note": "(stereo unspecified)", "Potency": "inactive"}
{"smiles": "COc1cccc(OCCn2c(-c3ccc(Br)cc3)nc3ccccc3c2=O)c1", "Potency": "inactive"}
{"smiles": "CCOc1ccc(N(CC(=O)NCc2ccc(OC)cc2)S(=O)(=O)c2c(C)noc2C)cc1", "Potency": "inactive"}
{"smiles": "CC(C)(C)NC(=O)C(c1ccc(Cl)cc1)N(CCO)C(=O)c1snc(C(N)=O)c1N", "note": "(stereo unspecified)", "Potency": "13 µM (active)"}
{"smiles": "O=C1NC(=O)C(c2ccc(Cl)cc2)N1", "note": "(stereo unspecified)", "Potency": "inactive"}
{"smiles": "N/C(=N\\OC(=O)CCCC(=O)O)c1ncc(C(F)(F)F)cc1Cl", "Potency": "inactive"}
{"smiles": "O=C(Nc1ccccc1)N1CCN(Cc2ccccc2)CC1", "Potency": "inactive"}
{"smiles": "CN(C)c1nc(=Nc2cccc(Cl)c2)ss1", "Potency": "0.206 µM (active)"}
{"smiles": "CCOC(=O)C1CCc2nc3ccccc3c(=O)n21", "note": "(stereo unspecified)", "Potency": "inactive"}
{"smiles": "Cc1cccc(NC(=S)NCc2ccc3[nH]c4c(c3c2)CCCC4)c1", "Potency": "23.1 µM (active)"}
{"smiles": "Cc1ccc(C2=CSC3=NS(=O)(=O)CCN23)cc1C", "Potency": "inactive"}
{"smiles": "O=C1COc2ccc(C(=O)COC(=O)CCOc3ccccc3)cc2N1", "Potency": "inactive"}
{"smiles": "Cc1cnc(C(=O)Oc2cccc(Cl)c2Cl)cn1", "Potency": "inactive"}
{"smiles": "O=C(COC(=O)c1ccccc1)c1ccc2c(c1)OCCO2", "Potency": "inactive"}
{"smiles": "COc1ccc(-n2c(-c3ccc(OC)c(OC)c3)n[nH]c2=S)cc1", "Potency": "inactive"}
{"smiles": "COc1ccc(NC(=O)CSc2nnc(-c3ccccc3F)n2C2CC2)cc1S(N)(=O)=O", "Potency": "inactive"}
{"smiles": "Cc1ccc(-n2c(-c3ccc(Cl)cc3)n[nH]c2=S)cc1", "Potency": "inactive"}
{"smiles": "Cc1ccc(Cn2c(CCCNC(=O)C3CCCCC3)nc3ccccc32)cc1", "Potency": "16.4 µM (active)"}
{"smiles": "CCOC(=O)c1ccccc1NC(=O)c1c(N)n(C)c(=O)[nH]c1=O", "Potency": "inactive"}
{"smiles": "CC(=O)Nc1cccc(Nc2nc(-c3cccs3)nc3ccccc23)c1", "Potency": "16.4 µM (active)"}
{"smiles": "COc1ccc(NC(=O)CN(C)C(=O)/C=C/c2cn(Cc3ccccc3)nc2-c2cccnc2)cc1", "Potency": "inactive"}
{"smiles": "CCCCCc1c(-c2cccc(Br)c2)ncn1CCc1ccccc1OC", "Potency": "11.6 µM (active)"}
{"smiles": "CCOC(=O)C1(CCOc2ccccc2)CCN(C(=O)c2cncs2)CC1", "Potency": "inactive"}
{"smiles": "CCCc1cc(=O)oc2c(C)c(OCC(=O)NCc3ccccn3)ccc12", "Potency": "inactive"}
